About 1,500 (0.48%) of roughly 310,000 compounds were called active. What follows is part of a selection rich in actives, with near analogues and random picks from the rest. Values without a mark were called inactive.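 How the source made its calls: active means binding more than 3 SD below its plate's average and above zero; inconclusive means below that plate limit but binding exactly zero; inactive means the rest.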
target: Desmoglein-3 (Homo sapiens) (UniProt P32926); test: inhibitors of pemphigus antibody binding to DSG3, primary screen, biochemical, bead-based, flow cytometry, scFv-GFP (AID 588358); conditions: DSG3-coupled beads, scFv-anti-DSG3-GFP binding, at 10 µM, stronger effect = lower value;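 further: hits lower antibody fragment binding to DSG3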
Sequence (P32926 whole entry, looked up, the tested form may be a part): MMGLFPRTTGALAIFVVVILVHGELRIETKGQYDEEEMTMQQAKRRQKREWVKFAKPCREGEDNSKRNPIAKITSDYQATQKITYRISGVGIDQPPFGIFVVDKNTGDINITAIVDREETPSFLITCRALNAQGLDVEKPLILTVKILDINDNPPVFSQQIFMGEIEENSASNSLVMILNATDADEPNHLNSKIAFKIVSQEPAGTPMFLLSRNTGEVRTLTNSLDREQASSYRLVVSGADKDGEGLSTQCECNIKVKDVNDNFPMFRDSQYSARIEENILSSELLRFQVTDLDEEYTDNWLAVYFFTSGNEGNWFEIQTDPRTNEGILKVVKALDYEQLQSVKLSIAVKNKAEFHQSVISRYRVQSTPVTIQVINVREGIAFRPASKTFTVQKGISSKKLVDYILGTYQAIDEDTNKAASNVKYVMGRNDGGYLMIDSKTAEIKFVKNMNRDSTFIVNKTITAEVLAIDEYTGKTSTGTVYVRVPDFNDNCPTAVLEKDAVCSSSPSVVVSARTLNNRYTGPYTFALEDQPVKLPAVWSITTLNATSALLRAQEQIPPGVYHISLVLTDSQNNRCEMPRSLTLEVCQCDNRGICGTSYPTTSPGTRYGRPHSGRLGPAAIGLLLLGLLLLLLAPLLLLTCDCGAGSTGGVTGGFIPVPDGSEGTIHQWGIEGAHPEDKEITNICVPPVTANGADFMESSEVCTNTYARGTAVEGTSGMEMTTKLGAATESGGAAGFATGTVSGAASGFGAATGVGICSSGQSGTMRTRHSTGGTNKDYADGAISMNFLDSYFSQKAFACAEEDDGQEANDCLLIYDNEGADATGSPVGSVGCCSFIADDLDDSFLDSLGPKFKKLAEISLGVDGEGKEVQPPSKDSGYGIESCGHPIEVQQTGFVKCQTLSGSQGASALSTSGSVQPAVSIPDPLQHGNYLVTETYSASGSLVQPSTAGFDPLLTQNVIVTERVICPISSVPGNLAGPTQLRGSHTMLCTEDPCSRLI

Question: Which binding (percent of control) does the source give for `OC(CNC1CCCCC1)c1ccccc1` (stereo not given) here?
Answer: 107%

Question: With `CN1CCC[C@@H]1CCO[C@](C)(c1ccccc1)c1ccc(Cl)cc1` as the molecule, how does the binding (percent of control) read?
Answer: 102%

Question: How did the binding (percent of control) turn out when `c1ccc(CCNC2CCCCCC2)cc1` was run?
Answer: 68.9% (active)

Question: `c1cc2c(cc1CCNC1CCCCCC1)OCO2` was tested. Which binding (percent of control) did it give?
Answer: 97.2%

Question: With `Cc1ncoc1C(=O)NCC1=C(c2cccc3ccccc23)C[C@@H]2CC[C@H]1N2Cc1ccco1` as the molecule, how does the binding (percent of control) read?
Answer: 108%

— PubChem BioAssay AID588358 (NMMLSC, 2011)
